Source: PubChem BioAssay
The list is not random: actives were taken first. Their share in the collection is about 2.8%.
BRCA1 expr up: increases BRCA1 expression | MCF7-BRCA1-FFLuc reporter, luminescence, 48 h; response scale: scaled: vehicle 0%, 10 µM genistein 100% | Potency, µM (titrated, usually from 46.1 µM), actives largely listed as activators | actives 1.1% (n = 380,000) | AID 624202; note: nearly all actives have a fitted effect of over 80% in size
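Reporter cells (MCF7, BRCA1 promoter-firefly luciferase) received library compounds across a concentration series for 48 h. End-point luminescence was measured and concentration-effect curves derived after normalization.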
GLP-1R agonist: GLP-1 receptor (human) agonism; P43220; HEK293 GLP-1R CRE-luciferase, luminescence, 4-6 h; cells express a hypersensitive GLP-1R form; Potency, µM (highest dose often 45.6 µM), hits mostly activators; actives 0.007% (n = 380,000); AID 624172
Target sequence (P43220 whole entry, looked up): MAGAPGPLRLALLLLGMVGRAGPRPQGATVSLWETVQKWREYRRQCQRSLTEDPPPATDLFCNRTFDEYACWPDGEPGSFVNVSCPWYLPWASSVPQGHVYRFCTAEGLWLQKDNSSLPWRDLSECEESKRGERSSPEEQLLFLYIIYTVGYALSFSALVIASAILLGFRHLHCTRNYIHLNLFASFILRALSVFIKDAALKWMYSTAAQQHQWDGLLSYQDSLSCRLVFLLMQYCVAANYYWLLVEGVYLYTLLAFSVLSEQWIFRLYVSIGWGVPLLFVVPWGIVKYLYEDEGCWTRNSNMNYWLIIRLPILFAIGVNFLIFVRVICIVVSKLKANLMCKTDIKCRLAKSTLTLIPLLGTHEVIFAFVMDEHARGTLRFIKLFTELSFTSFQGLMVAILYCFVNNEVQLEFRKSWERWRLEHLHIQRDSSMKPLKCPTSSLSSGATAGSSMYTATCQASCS
GLP-1R inv ag: inverse agonists of human GLP-1 receptor; P43220; HEK293 GLP-1R CRE-luciferase, luminescence, 24 h; GLP-1R form is constitutively active; Potency, µM (highest dose often 38.3 µM), usual class: inhibitors; actives 1.6% (n = 410,000); AID 624417; note: nearly all actives have a fitted effect of over 55% in size
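Inverse agonism was detected as reduced cAMP-driven luciferase luminescence after 24 h compound treatment. The cells were HEK293 clones expressing constitutively active human GLP-1R with the reporter. Reporter-only and GPR119 cell lines served as counterscreen controls.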
GLP1R cytotox: cytotoxic in the GLP-1 receptor inverse agonist counter-screen. HEK293 cAMP-luciferase reporter cells, luminescence, 24 h. Potency, µM (top dose mostly 38.3 µM), hits mostly inhibitors. AID 624418. actives 0.13% (n = 410,000);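 note: loss of luciferase light is scored as toxicity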
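Quantitative HTS format, 1536 wells, 200 cells/uL seeded. Compounds: 23 nL, 24 h, 37 °C. Detection: luciferase reagent, luminescence at 12 min RT; decreased signal taken as cytotoxic.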
Mito fusion yeast: mitochondrial division inhibition or fusion activation; AID 485298; S. cerevisiae fusion-defective mutant growth rescue, CellTiterGlo 48 h; Potency, µM (highest dose often 46.1 µM), hits mostly activators; actives 0.23% (n = 320,000); note: nearly all actives have a fitted effect of over 45% in size
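S. cerevisiae fusion-defective temperature-sensitive mutants (e.g. fzo1-1, mgm1-5) grown 48 h at 37C in YPEG (ethanol/glycerol non-fermentable) medium with 23 nl compound per well; growth rescue read as CellTiterGlo luminescence.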
Of the large screens only hits and unclear results are named; the others gave an inactive call; ! = repeats disagree. Calls come from the whole dose curve; as a rule, active = well fitted curve in the direction sought with a large enough effect; inconclusive = small, poorly fitted or top-dose-only effect, or another doubt; inactive = no such curve, though single readings can be large; an effect the other way counts as inactive or inconclusive.

CC1(C(=O)Nc2ccc3c(c2)OCCO3)CCN1C(=O)CC1CCCC1 (centres undefined)	none (no result: Mito fusion yeast)
CN(C)C(=O)C(NC(=O)c1ccccc1)=C(Cl)Cl	none
CCn1c(=O)n(CC)c2cc(N3CCCC3)c(NC(=O)c3ccccc3)cc21	Mito fusion yeast inconclusive
CN1CCC(N(C)S(=O)(=O)c2ccc(NC(=O)COc3cccc(C(F)(F)F)c3)cc2)CC1	GLP-1R inv ag 11µM
C#CCn1c(=NC(=O)c2ccc(S(=O)(=O)N3CCc4ccccc4C3)cc2)sc2cc(S(N)(=O)=O)ccc21	GLP-1R inv ag 4µM, GLP1R cytotox 3.5µM
CCO[C@@H]1OC(C(=O)N2CCCCCCC2)=C[C@H](c2ccc(C(F)(F)F)cc2)[C@H]1CCCO	GLP-1R inv ag 10µM
Cn1c(=O)c2c(ncn2CC(=O)Nc2ccc(N3CCOCC3)cc2)n(C)c1=O	none
Cn1c(-c2ccc(Cl)cc2)cnc1NCc1cc2c(cc1[N+](=O)[O-])OCO2	GLP-1R inv ag 4µM, GLP1R cytotox inconclusive
CNc1cncc(-c2cccc(OC)c2F)n1	BRCA1 expr up 11µM (no result: Mito fusion yeast)
O=C(OCC(=O)C12CC3CC(CC(C3)C1)C2)c1ccc(O)cc1O	GLP-1R inv ag 11µM, GLP1R cytotox inconclusive, Mito fusion yeast inconclusive
Cc1ccn2c(CC(C)(C)C)c(-c3ccc(F)cc3)nc2c1	BRCA1 expr up inconclusive, GLP-1R inv ag 7.08µM (no result: Mito fusion yeast)
CC(Oc1ccccc1)C(=O)Nc1ccc(C(=O)OCc2cc(=O)n3nc(C(C)C)sc3n2)cc1 (centres undefined)	none (no result: BRCA1 expr up, GLP-1R agonist, Mito fusion yeast)
COc1cccc(N2CCN(c3ncnc4c3cnn4-c3ccc(C)cc3C)CC2)c1	GLP-1R inv ag inconclusive, GLP1R cytotox inconclusive
CNC(=S)N/N=C(\C)c1ccccc1	GLP-1R inv ag 10µM, GLP1R cytotox inconclusive
CC(C)(C)c1ccc(S(=O)(=O)c2cnc(SCC(=O)Nc3ccc(F)c(Cl)c3)[nH]c2=O)cc1	none (no result: GLP-1R agonist, Mito fusion yeast)
COc1ccc(C2c3ccc4ccccc4c3Oc3ncn(CCCO)c(=N)c32)cc1 (centres undefined)	GLP-1R inv ag 5.6µM, GLP1R cytotox inconclusive
CCN(CC)CCNC(C(=O)OCCC(C)C)c1ccccc1 (centres undefined)	none (no result: BRCA1 expr up, GLP-1R inv ag, GLP1R cytotox, Mito fusion yeast)
Cc1ccc(-n2nc3c(=O)n(CCCC(=O)NCc4cccc(Cl)c4)nc(C)c3c2C)cc1	GLP-1R inv ag 11µM
COc1ccc(C(CNC(=O)c2cc(S(=O)(=O)N3CCN(c4ccccc4)CC3)ccc2Cl)N(C)C)cc1 (centres undefined)	GLP-1R inv ag 10µM (no result: Mito fusion yeast)
COc1cc2ccccc2cc1C(=O)NC1CCCC1	GLP-1R inv ag inconclusive (no result: Mito fusion yeast)
COc1ccc(C(=O)c2ccc(OC)cc2O)c(O)c1	BRCA1 expr up 10µM, GLP-1R inv ag inconclusive
Cc1cccc(C(=O)N2CCC(=O)N([C@H](COCc3cccc(C(F)(F)F)c3)Cc3ccccc3)CC2)c1	GLP-1R inv ag 11µM, GLP1R cytotox inconclusive (no result: Mito fusion yeast)
CCOC(=O)c1cnc(-c2ccccc2)nc1N	BRCA1 expr up 4µM
CC(=O)Nc1cccc(NC(=O)c2cccc(S(=O)(=O)N3CCN(Cc4ccccc4)CC3)c2)c1	GLP-1R inv ag inconclusive
CC1CCc2c(cc(-c3ccccc3)n2-c2ccc(C(=O)NC(C)C)cc2)C1 (centres undefined)	GLP-1R inv ag 6.3µM (no result: BRCA1 expr up, GLP-1R agonist, Mito fusion yeast)
Cc1ccccc1-c1nnc(Cc2ccccc2)o1	BRCA1 expr up 2.8µM
CCOc1ccc(N2C(=O)CCC2=O)cc1	none
COc1ccc(-c2cc(C(F)(F)F)nc(NCCc3ccccc3)n2)cc1	GLP-1R inv ag 3.2µM (no result: Mito fusion yeast)
CC(=O)c1cccc(NC(=O)c2ccc(Br)o2)c1	none
Cc1occc1C(=O)N/N=C/c1ccc2c(c1)OCO2	GLP-1R inv ag inconclusive
CCCN(CC1CC1)C(=S)NC(=O)c1cc(Br)ccc1Cl	GLP1R cytotox 3.2µM, Mito fusion yeast inconclusive
CCCCn1c(NC(=O)c2ccccc2Cl)c(C#N)c2nc3ccccc3nc21	GLP-1R inv ag 5.6µM
CC(C)(C)[C@H]1C=C(C(=O)NCc2nc3ccccc3[nH]2)O[C@@H](OCCCCO)C1	Mito fusion yeast 5.6µM
CC(C)Cc1nc(SCC(=O)N2CCCCC2)c2c(=O)n(C)c(=O)n(C)c2n1	GLP-1R inv ag 10µM
COc1ccc(CCNC(=O)Cc2c(C)c3c(cc(C)c4c(C)coc43)oc2=O)cc1	none (no result: BRCA1 expr up, GLP-1R agonist, Mito fusion yeast)
N#Cc1ccc(NC(=O)COc2ccc(-n3cnnn3)cc2)cc1	none (no result: Mito fusion yeast)
CC(C)C[C@H](NC(=O)c1[nH]cnc1C(=O)N[C@@H](C)c1ccccc1)C(=O)OCc1ccccc1	GLP-1R inv ag 4.5µM
O=C(c1nn(Cc2ccccc2)c(=O)c2ccccc12)N1CCN(C/C=C/c2ccccc2)CC1	GLP-1R inv ag 7.9µM
N/C(=N\OC(=O)c1cc([N+](=O)[O-])ccc1Cl)c1ccccn1	none
Cc1ccc(OCCC(=O)OC(C)C(=O)Nc2ccc(Cl)cn2)cc1 (centres undefined)	none
CCc1nnc(NC(=O)c2ccc(OC)cc2)s1	BRCA1 expr up 7.08µM
Cc1cccc(OCCCC(=O)N2CCCCCC2)c1C	GLP-1R inv ag 8.91µM
CC(C)OCCCNc1nc2c(-c3ccccc3)nnn2c2ccccc12	none (no result: BRCA1 expr up, GLP-1R agonist, GLP-1R inv ag, GLP1R cytotox)
Cc1ccc(Nc2nc(CSc3nnnn3C)cs2)cc1	BRCA1 expr up 3.2µM
CCCCCCN1C[C@@H](n2cc(-c3ccc(F)cc3)nn2)[C@H](O)C[C@@H]1c1ccc(OC)cc1	GLP-1R inv ag 3.2µM, GLP1R cytotox inconclusive (no result: Mito fusion yeast)
Cc1ccccc1CCNC(=O)c1ccc2c(c1)c(C)c(C)n2Cc1ccccc1	GLP-1R inv ag 10µM (no result: BRCA1 expr up, GLP-1R agonist, Mito fusion yeast)
COc1ccc(-c2cn[nH]c2-c2ccc(OC)cc2O)cc1	GLP-1R inv ag 10µM, GLP1R cytotox inconclusive
Cc1ccc(C(=O)CSc2nnc(CNc3ccc(C)cc3C)n2Cc2ccco2)cc1	GLP-1R inv ag 10µM
O=C(Nc1ccsn1)c1ccc(Cl)cc1Cl	BRCA1 expr up 2.51µM
CCCN1CNc2c(c(=O)[nH]c(=S)n2CCc2ccc3c(c2)OCCO3)C1	none (no result: GLP-1R agonist, GLP-1R inv ag, GLP1R cytotox, Mito fusion yeast)
COc1ccc(C)cc1S(=O)(=O)N1CCN(c2ccccc2)CC1	none
Cc1ccccc1-n1c(SCC(=O)Nc2ccccc2Cl)nc2n[nH]c(C)c2c1=N	Mito fusion yeast 11µM
O=C(CSc1nc2ccccc2n1CC(=O)N1CCCCC1)N1CCCCC1	none
CC1CCCC(NC(=O)COC(=O)CN2C(=O)C3CCCCC3C2=O)C1C (centres undefined)	none
CCCOc1ccc(N2C(=O)CC(SC(=N)N3N=C(c4ccccc4)CC3c3ccccc3)C2=O)cc1 (centres undefined)	none
Cc1ccc(Sc2cc(C)nc(-c3ccccn3)n2)cc1	GLP-1R inv ag inconclusive, GLP1R cytotox inconclusive
CCn1ncc(CN2CCCC(C(=O)Nc3cccc(-c4cc5ccccc5[nH]4)c3)C2)c1C (centres undefined)	GLP-1R inv ag 3.5µM, GLP1R cytotox inconclusive
CC(NC(=O)CSc1nc(-c2ccccc2F)nc2cc(=O)[nH]n12)c1nc2ccccc2n1C (centres undefined)	none (no result: BRCA1 expr up, GLP-1R agonist, Mito fusion yeast)
